Experimental data published in PubChem BioAssay.
Calls of active or inactive are those of the source.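 Rule for the calls, unless noted: active = visually confirmed hit in the image check and inhibition above 20%; inconclusive = visually confirmed hit but inhibition not above 20%; inactive = no visual hit in the image check.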

Tests used:
[1] = inhibitors of TNFa-induced NFkB p65 translocation, primary screen, imaging, HUVEC, MLSMR starter and 10KST1 sets (AID 438;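 active = inhibition above 20% together with a positive visual image hit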;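 note: compound added about 3h40 before a 20 min TNFalpha stimulation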;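 for inhibition: signal is the nuclear over cytoplasmic p65 intensity ratio per well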); settings: HUVEC TNFa-induced p65 nuclear translocation; cell count: measured here: nuclei count (cytotoxicity indicator), at 2.08 µM; inhibition: at 2 µM, stronger effect = higher value, 0% TNFa-plus-vehicle, 100% no-TNFa wells
[2] = inhibitors of mutant huntingtin aggregation, primary screen, imaging, exon1htt(103Q)mCFP cells, high-content imaging (AID 483;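 active = visual image review flags a hit and inhibition of aggregation exceeds 20%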;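 note: compound exposure lasted 3 days before fixation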;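 for nuclei count: percent of the per-plate median nuclei count of sample wells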); settings: exon1htt(103Q)mCFP cell line, aggregate imaging, at 2 µM; inhibition of aggregation: stronger effect = higher value; nuclei count: measured here: cell count, toxicity
[3] = inhibitors of E-selectin induction by TNFa, primary screen, imaging, HUVEC, immunofluorescence, MLSMR starter and 10KST1 sets (AID 487); settings: HUVEC TNFalpha-induced E-selectin immunofluorescence imaging, at 2 µM; inhibition: stronger effect = higher value; nuclei count: measured here: cell number, toxicity;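 for inhibition: signal is fraction of cell area covered by stained E-selectin grains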;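 for nuclei count: 100% = median nuclei count of all wells on the same plate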
[4] = biological target: Voltage-gated potassium channel subunit beta-2 (Rattus norvegicus) (UniProt P62483); experiment: KvBeta enzyme negative modulators, primary screen, biochemical, NADPH fluorescence (AID 622;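 active = fluorescence slope higher than the sample average by over 3 SD, cut at about -0.22 in these data, passing the limit was not always enough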;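 note: slope of raw intensity against log time taken from 70 to 1610 s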); settings: recombinant KvBeta, 4-cyanobenzaldehyde reduction, at 10 µM, stronger effect = higher value
[5] = biological target: Voltage-gated potassium channel subunit beta-2 (Rattus norvegicus) (UniProt P62483); experiment: KvBeta positive modulators, primary screen, biochemical, NADPH fluorescence (AID 623;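 active = NADPH fluorescence slope more negative than the mean of all samples by about 3 SD, 99.7% confidence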;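 note: fluorescence intensity change per second fitted from 20 to 320 s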); settings: Recombinant KvBeta, NADPH fluorescence decrease slope, 10 min; at 10 µM; stronger effect = lower value
[6] = biological target: Alpha-2C adrenergic receptor (Homo sapiens) (UniProt P18825); experiment: modulators of alpha2C/GIRK thallium flux, primary screen, cell-based, HEK293 alpha2C/GIRK1/2 (AID 624;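 active = fluorescence slope after compound addition differing from the mean of all screened samples at 99.7% confidence, in either direction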;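 note: slope of fluorescence ratio to pre-addition baseline per second over 15 to 24 s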); settings: thallium flux BTC fluorescence, at 10 µM, actives lie on both sides
[7] = inhibitors of Sendai virus-induced IRF3 signaling, primary screen, TLR/RLR signaling modifier project, cell-based, Sendai virus stimulus, luciferase, 10K MLSCN set (AID 602276;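 active = inhibition at or above 50% at 10 µM; inactive = inhibition below 50%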;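 note: firefly luciferase from ISG56 promoter only with Renilla not read in this screen; 0% = Sendai virus plus DMSO and 100% = medium plus DMSO without virus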); settings: HEK293 RL24 IRF3 luciferase reporter, at 10 µM, stronger effect = higher value
[8] = inhibitors of poly I:C-induced TLR3 signaling, primary screen, cell-based, poly I:C stimulus, luciferase, 10K MLSCN set (AID 602277;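 active = inhibition of the reporter signal at or above 50%; inactive = inhibition below 50%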); settings: HEK293-TLR3 RL24 IRF3 luciferase reporter, at 10 µM, stronger effect = higher value

Alpha-2C adrenergic receptor (Homo sapiens), sequence (P18825 whole entry, looked up): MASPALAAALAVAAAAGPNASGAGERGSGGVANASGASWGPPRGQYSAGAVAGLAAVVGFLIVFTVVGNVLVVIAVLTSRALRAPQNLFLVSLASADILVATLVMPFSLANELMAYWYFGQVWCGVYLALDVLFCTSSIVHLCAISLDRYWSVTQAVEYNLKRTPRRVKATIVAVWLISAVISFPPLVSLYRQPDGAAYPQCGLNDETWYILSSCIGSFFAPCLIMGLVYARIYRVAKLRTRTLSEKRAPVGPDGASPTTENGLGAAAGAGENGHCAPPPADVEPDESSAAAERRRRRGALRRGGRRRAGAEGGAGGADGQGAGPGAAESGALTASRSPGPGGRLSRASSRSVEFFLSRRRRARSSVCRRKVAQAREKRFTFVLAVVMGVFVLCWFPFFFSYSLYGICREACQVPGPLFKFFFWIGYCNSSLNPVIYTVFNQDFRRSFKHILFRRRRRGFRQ
Voltage-gated potassium channel subunit beta-2 (Rattus norvegicus), sequence (P62483 whole entry, looked up): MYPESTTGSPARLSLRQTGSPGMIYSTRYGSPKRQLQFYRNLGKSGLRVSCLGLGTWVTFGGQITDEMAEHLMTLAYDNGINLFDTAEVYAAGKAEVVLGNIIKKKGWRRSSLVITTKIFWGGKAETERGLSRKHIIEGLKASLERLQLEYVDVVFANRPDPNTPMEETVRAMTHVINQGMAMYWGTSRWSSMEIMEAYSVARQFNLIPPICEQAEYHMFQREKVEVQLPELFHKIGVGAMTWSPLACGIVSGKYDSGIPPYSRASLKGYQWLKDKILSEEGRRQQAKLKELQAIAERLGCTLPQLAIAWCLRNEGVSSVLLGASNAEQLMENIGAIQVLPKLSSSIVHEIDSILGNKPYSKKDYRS

| Structure (SMILES) | cell count [1] | inhibition [1] | inhibition of aggregation [2] | nuclei count [2] [%] | inhibition [3] | nuclei count [3] [%] | fluorescence slope [4] | NADPH fluorescence slope [5] | slope [6] | inhibition [7] | inhibition [8] |
| --- | --- | --- | --- | --- | --- | --- | --- | --- | --- | --- | --- |
| COCCn1c(COc2ccc(Cl)cc2)nnc1SCC(N)=O | 424 | 3.4% (inactive) | 7.6% (inactive) | 93.8 | -31.9% (inactive) | 119 | -0.586 (inactive) | -6e-05 (inactive) | 0.00579 (inactive) | 18.2% (inactive) | 25.2% (inactive) |
| Cc1ccc(S(=O)(=O)Cn2nnnc2C(C(C)C)N2CCN(C(=O)c3ccco3)CC2)cc1 (stereo not given) | 400 | -0.4% (inactive) | 2.5% (inactive) | 100 | 6.9% (inactive) | 101 | -0.405 (inactive) | -4.2e-05 (inactive) | 0.00633 (inactive) | 11.4% (inactive) | 15.4% (inactive) |
| CCCn1c(OC)nc2c1c(=O)n(C)c(=O)n2C | 660 | -3.7% (inactive) | 2.9% (inactive) | 104 | -34.6% (inactive) | 124 | -0.426 (inactive) | -5.4e-05 (inactive) | 0.00615 (inactive) | 15.2% (inactive) | 33.4% (inactive) |
| CCOc1ccc(CNC(=O)C2CCCN(S(C)(=O)=O)C2)cc1OC (stereo not given) | 664 | -7.1% (inactive) | 11.9% (inactive) | 84 | -95.3% (inactive) | 136 | -0.356 (inactive) | -1.3e-05 (inactive) | 0.00564 (inactive) | 9.09% (inactive) | 12% (inactive) |
| COCCOC(=O)C1=C(C)NC(=O)CC1c1cc2c(cc1Br)OCO2 (stereo not given) | 424 | 4.1% (inactive) | 16.1% (inactive) | 104 | -12.8% (inactive) | 95.1 | -0.395 (inactive) | -2.8e-05 (inactive) | 0.0043 (inactive) | 17.3% (inactive) | 16.1% (inactive) |
| CCOC(=O)C(C(C)=O)c1nc(C)nc2c1nnn2Cc1ccccc1Cl (stereo not given) | 479 | 8.5% (inactive) | -6% (inactive) | 96.1 | -10.3% (inactive) | 106 | -0.356 (inactive) | -5.3e-05 (inactive) | 0.00379 (inactive) | -11.2% (inactive) | -19.4% (inactive) |
| O=C(CN(CCc1ccccc1)C(=O)CN1C(=O)COc2ccccc21)NCc1ccco1 | 571 | -2.3% (inactive) | -4.1% (inactive) | 55.5 | -12.8% (inactive) | 97.6 | -0.468 (inactive) | -3.2e-06 (inactive) | 0.00696 (inactive) | 16.4% (inactive) | 23.2% (inactive) |
| CCc1nnc2n1N=C(c1ccc(-c3ccc(Cl)cc3Cl)o1)CS2 | 480 | 3.3% (inactive) | -48.4% (inactive) | 102 | -6.7% (inactive) | 105 | -0.607 (inactive) | 1.7e-05 (inactive) | 0.00636 (inactive) | 6.74% (inactive) | 10.2% (inactive) |
| Cn1ccnc1SCC(=O)Nc1ccc2ccccc2c1 | 228 | 9.6% (inactive) | 13.5% (inactive) | 120 | -14.1% (inactive) | 105 | -0.519 (inactive) | -4.1e-05 (inactive) | 0.00777 (inactive) | 2.61% (inactive) | -32.6% (inactive) |
| CCN(C(=O)CCc1nc(-c2ccccc2F)no1)c1cc(OC)ccc1OC | 403 | 6.7% (inactive) | -4.7% (inactive) | 110 | -20.9% (inactive) | 115 | -0.425 (inactive) | 1.9e-05 (inactive) | 0.00445 (inactive) | -11.3% (inactive) | -31% (inactive) |
| Cc1ccc(C(C(=O)NC2CCCCC2)N(C(=O)c2csnn2)C2CCCC2)o1 (stereo not given) | 514 | -8.3% (inactive) | -9.5% (inactive) | 103 | -68.9% (inactive) | 112 | -0.547 (inactive) | 1.5e-05 (inactive) | 0.00533 (inactive) | 14.4% (inactive) | 47.6% (inactive) |
| COC(=O)C(C)Sc1nc2c(c(=O)n1-c1ccccc1)SCC2 (stereo not given) | 330 | -1.4% (inactive) | -6.6% (inactive) | 113 | -51.5% (inactive) | 150 | -0.523 (inactive) | -7.6e-05 (inactive) | 0.00467 (inactive) | 7.35% (inactive) | 13.2% (inactive) |
| CCOC(=O)Cc1csc(NC(=O)CN(C)S(=O)(=O)c2ccc3c(c2)CCC(=O)N3)n1 | 585 | 12.6% (inactive) | -126% (inactive) | 29.2 | 40.4% (inactive) | 111 | -0.521 (inactive) | -3.1e-05 (inactive) | 0.00704 (inactive) | 25.7% (inactive) | 21.7% (inactive) |
| CC(=O)Nc1c(O)nc(SCC(=O)Nc2nnc(CC(C)C)s2)[nH]c1=O | 780 | -3.3% (inactive) | 0% (inactive) | 114 | -41% (inactive) | 104 | -0.541 (inactive) | 1.8e-05 (inactive) | 0.00412 (inactive) | -9.44% (inactive) | -13.3% (inactive) |
| CCOC(=O)c1cnc(SC2CC(=O)N(c3ccc(OC)c(OC)c3)C2=O)nc1N (stereo not given) | 811 | -3.6% (inactive) | -0.6% (inactive) | 95.4 | -110% (inactive) | 135 | -0.531 (inactive) | 1.4e-05 (inactive) | 0.00718 (inactive) | -6.56% (inactive) | -2.72% (inactive) |
| O=C(CN1CCCC1)Nc1ccc(NC(=O)Nc2ccccc2)cc1 | 433 | -5.7% (inactive) | 8.5% (inactive) | 96.4 | -132% (inactive) | 215 | -0.433 (inactive) | 7.1e-05 (inactive) | 0.00831 (inactive) | -33.7% (inactive) | -54.6% (inactive) |
| CCCN(C(=O)CSc1nnc(-c2ccoc2C)n1N)C1CCS(=O)(=O)C1 (stereo not given) | 468 | 11.7% (inactive) | -26.6% (inactive) | 116 | 30.6% (inactive) | 108 | -0.413 (inactive) | -8.5e-05 (inactive) | 0.00528 (inactive) | 15.7% (inactive) | 22.7% (inactive) |
| Cc1cc(OCC(=O)N2CCCC2)cc(C)c1Cl | 633 | 6.6% (inactive) | 3.4% (inactive) | 95 | -128% (inactive) | 99.5 | -0.601 (inactive) | -7.6e-05 (inactive) | 0.00573 (inactive) | 4.42% (inactive) | -0.933% (inactive) |
| C=CCn1c(SCC2=C(C(=O)OCC)C(C)NC(=O)N2)nnc1C1CCCCC1 (stereo not given) | 468 | 6% (inactive) | 4.5% (inactive) | 113 | -85.9% (inactive) | 121 | -0.469 (inactive) | 5.7e-05 (inactive) | 0.00672 (inactive) | 14.6% (inactive) | 27.1% (inactive) |
| Cc1nn(C)c(C)c1NC(=O)CSc1nc(Cc2ccccc2)nc2c1cnn2-c1ccccc1 | 360 | -0.5% (inactive) | -17.9% (inactive) | 105 | -127% (inactive) | 121 | -0.491 (inactive) | -6.6e-05 (inactive) | 0.00793 (inactive) | 12% (inactive) | 3.8% (inactive) |
| O=C(CNCC1CCCO1)Nc1ccccc1-n1cccc1 (stereo not given) | 671 | -11.4% (inactive) | 1.7% (inactive) | 90.8 | -127% (inactive) | 127 | -0.291 (inactive) | -4.7e-05 (inactive) | 0.00473 (inactive) | 2.08% (inactive) | 15% (inactive) |
| CCOC(=O)CNC(=O)CSc1ncnc2c1cnn2Cc1ccccc1 | 597 | 12.6% (inactive) | -12.1% (inactive) | 103 | -157% (inactive) | 134 | -0.374 (inactive) | -0.000157 (inactive) | 0.0067 (inactive) | 2.57% (inactive) | 24.8% (inactive) |
| CCN(c1cccc(C(F)(F)F)c1)S(=O)(=O)c1ccc2c(c1)CCN2C(=O)C1CC1 | 495 | 2.7% (inactive) | 3.1% (inactive) | 97.3 | -51.5% (inactive) | 104 | -0.405 (inactive) | -4.7e-05 (inactive) | 0.00287 (inactive) | -11.8% (inactive) | -25.9% (inactive) |
| O=S(=O)(c1cccc(-c2nnco2)c1)N1CCCC1 | 453 | 0.5% (inactive) | -4.5% (inactive) | 95.9 | 0.2% (inactive) | 108 | -0.519 (inactive) | -4.3e-05 (inactive) | 0.00457 (inactive) | 8.27% (inactive) | 13.9% (inactive) |
| Nc1nc2n(n1)C(c1cccc(Br)c1)CC(c1ccccc1)N2 (stereo not given) | 645 | 13.8% (inactive) | -26.4% (inactive) | 114 | -39.6% (inactive) | 111 | -0.59 (inactive) | 9.1e-06 (inactive) | 0.00794 (inactive) | 13.2% (inactive) | 37% (inactive) |
